Data: PubChem BioAssay AID463173 (ICCB-Longwood Screening Facility, Harvard Medical School, 2010)
In all, about 52,000 compounds went through this assay and about 4,300 (8.3%) were called active. The list comes from a sample in which actives are over-represented; it also holds similar structures and randomly drawn compounds. A number with no mark means an inactive call. No stated cut-off is given here; in the data, active means survival mostly below about 52% (no sharp cut-off); inactive means mostly above about 56%.

What follows are molecules tested on DeltatarO mutant (assay: growth inhibition of S. aureus wild type versus tarO mutant, primary screen, teichoic acid synthesis inhibitors, RN4220, OD600 (AID 463173)). Details: OD600, 18 h, stronger effect = lower value, screened at 18.75 µg/mL (by protocol).

| SMILES | survival |
| --- | --- |
| Cc1ccccc1Cn1c(C(=O)O)c(CNCc2cccc(F)c2)c2ccccc21 | 52% (active) |
| CCC(C(=O)NCc1ccccc1OC)n1nc(C)n2c(cc3occc32)c1=O (stereo not given) | 80% |
| COc1ccc(-c2cn3c(n2)sc2cc(C(=O)NCc4cccs4)ccc23)cc1 | 55% (active) |
| Cc1ccccc1-c1nnc(SCC(=O)N2CCCCC2)o1 | 64% |
| Cc1cc(C)c2c(=O)cc(C(=O)Nc3sc4c(c3C(=O)NCc3cccnc3)CCCC4)oc2c1 | 68% |
| CC(C)C12CN3CC(C(C)C)(CN(C1)C3c1ccc(OCc3ccccc3)cc1)C2=O (stereo not given) | 85% |
| Cc1ccc(C)c(Nc2cc(C(=O)NC3CCCC3)c3ccccc3n2)c1 | 87% |
| Cc1nc(-c2ccc(C)c(N3CCN(C(=O)Nc4cccc(Cl)c4C)CC3)c2)no1 | 88% |
| Cc1csc2nc(-c3ccc(NS(=O)(=O)c4cc(F)ccc4F)cc3)cn12 | 87% |
| COc1cccc(C(=O)Nc2nc(-c3nnn(-c4cc(C)ccc4C)c3C)ns2)c1 | 88% |
| CCC(Nc1ccc(-c2nc(-c3ccccn3)no2)cc1[N+](=O)[O-])c1ccccc1 (stereo not given) | 41% (active) |
| CCCCNC(=O)CSc1nc2ccccc2nc1Cc1ccc(C)cc1 | 87% |
| CCOc1ccc(NC(=O)CCCc2nnc3n(C)c(=O)c4sccc4n23)cc1 | 78% |
| COc1ccc(CCNC(=O)C(C)n2nc(C)c3sc4ccccc4c3c2=O)cc1OC (stereo not given) | 110% |
| CCOC(=O)C1CCCN(C(=O)c2ccc3c(c2)sc2nc(-c4cccc(OC)c4)cn23)C1 (stereo not given) | 77% |
| Cc1cc(C)c(NC(=O)CSc2nc3nccnc3c(=O)n2CCc2c[nH]c3ccccc23)c(C)c1 | 48% |
| COC(=O)c1oc2ccc(Cl)cc2c1C | 65% |
| CC(C)(C)c1ccc(C2Sc3ccccc3NC3=C2C(=O)c2ccccc23)cc1 (stereo not given) | 98% |
| O=S(=O)(c1ccc(F)cc1)N1CCCCC1 | 86% |
| CC(=O)c1cccc(NC(=O)C(CC(C)C)NS(=O)(=O)c2ccc3c(c2)CCN3C(C)=O)c1 (stereo not given) | 115% |
| O=S(=O)(Nc1ccc(O)cc1)c1cccs1 | 83% |
| COc1ccccc1N1CCN(C(=O)c2cc3c(=O)oc4ccccc4c3s2)CC1 | 169% |
| CCc1ccccc1NC(=O)c1cnn2c(C(F)(F)F)cc(-c3ccc(OC)c(OC)c3)nc12 | 46% (active) |

| SMILES | survival |
| --- | --- |
| COc1ccc(-c2n[nH]c3c2C(c2ccc(O)cc2)N(c2ccc(Br)cc2)C3=O)cc1 (stereo not given) | -3% (active) |
| Cc1ccccc1NC(=O)CCS(=O)(=O)c1cc(Br)cc2c1N(C(=O)C1CC1)CC2 | 96% |
| O=S(=O)(c1cc(Br)c(Br)s1)N1CCN(c2ccccc2)CC1 | 72% |
| CCc1nc2cccnc2n1-c1ccc(CC(=O)Nc2ccc(C)cc2)cc1 | 78% |
| O=C(NCCn1cc(SCc2ccc(F)cc2)c2ccccc21)c1cccs1 | 50% |
| COc1cc(/C=C/c2nc(C#N)c(N3CCCCCC3)o2)cc(OC)c1OC | 85% |
| CCOC(=O)C1CCCN(C(=O)c2ccc(-n3ccc4ccccc43)s2)C1 (stereo not given) | -1% (active) |
| COCCN1Cc2cc3cc4c(cc3nc2SC1=Nc1cccc(OC)c1)OCO4 | 87% |
| CC(=O)c1cc2c(cc1N/C(=N/S(=O)(=O)c1ccc(C)cc1)c1ccccc1)OCO2 | 74% |
| Cc1nn2c(-c3ccco3)ccnc2c1-c1ccc(F)cc1 | 90% |
| COc1ccc(C2=C(N3CCN(c4cc(C)ccc4C)CC3)c3ccccc3C2=O)cc1 | 28% (active) |
| CCC(Oc1ccccc1-c1nnc(-c2ccccc2)o1)C(=O)Nc1ccc(C(C)=O)cc1 (stereo not given) | 112% |
| CC(Sc1nc(NC(C)(C)C)nc(N(C)C)n1)C(=O)Nc1ccccc1 (stereo not given) | 68% |
| Cc1cc(C)nc(NC(=O)COc2ccc(Br)cc2)n1 | 84% |
| O=C(Cn1c(SCC(=O)N2CCc3ccccc32)nc2ccccc21)NC1CC1 | 77% |
| COc1ccccc1/C=C/c1nc2ccccc2n1C(C)C | 8% (active) |
| CCOC(=O)c1cc2c(=O)n3ccccc3nc2n(Cc2ccco2)c1=NC(=O)c1ccccc1OC | 28% (active) |
| CCN(CC)CCOC(=O)c1ccc(NC(=O)c2cc3c(s2)-c2ccccc2OC3)cc1 | -7% (active) |
| Cc1ccccc1CSCc1ccc(C(=O)NCCc2ccccc2)o1 | 83% |
| Cc1ccc(OCCCCn2nnc3sc4c(c3c2=O)CCC(C)C4)cc1 (stereo not given) | 56% |
| COc1ccc(/C=C/c2nc(C#N)c(N3CCC(C)CC3)o2)cc1OC | 81% |
| CCc1ccc(C2C(C(=O)Nc3ccccc3OC)=C(C)Nc3nc(SCc4ccccc4)nn32)cc1 (stereo not given) | 76% |
